From publication PMC4336329 (PLoS ONE, 2015) come the findings set out here.

About 14,000 (4.5%) of roughly 310,000 compounds showed an effect of 50% or more. The effect is printed as a negative number. This excerpt belongs to a sample that is enriched for strong results.
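Note: peak tail current of the secondary pulse compared with the same well before compound.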

Sequence of human ether-à-go-go-related gene (hERG) potassium channel (Q12809 whole entry, looked up): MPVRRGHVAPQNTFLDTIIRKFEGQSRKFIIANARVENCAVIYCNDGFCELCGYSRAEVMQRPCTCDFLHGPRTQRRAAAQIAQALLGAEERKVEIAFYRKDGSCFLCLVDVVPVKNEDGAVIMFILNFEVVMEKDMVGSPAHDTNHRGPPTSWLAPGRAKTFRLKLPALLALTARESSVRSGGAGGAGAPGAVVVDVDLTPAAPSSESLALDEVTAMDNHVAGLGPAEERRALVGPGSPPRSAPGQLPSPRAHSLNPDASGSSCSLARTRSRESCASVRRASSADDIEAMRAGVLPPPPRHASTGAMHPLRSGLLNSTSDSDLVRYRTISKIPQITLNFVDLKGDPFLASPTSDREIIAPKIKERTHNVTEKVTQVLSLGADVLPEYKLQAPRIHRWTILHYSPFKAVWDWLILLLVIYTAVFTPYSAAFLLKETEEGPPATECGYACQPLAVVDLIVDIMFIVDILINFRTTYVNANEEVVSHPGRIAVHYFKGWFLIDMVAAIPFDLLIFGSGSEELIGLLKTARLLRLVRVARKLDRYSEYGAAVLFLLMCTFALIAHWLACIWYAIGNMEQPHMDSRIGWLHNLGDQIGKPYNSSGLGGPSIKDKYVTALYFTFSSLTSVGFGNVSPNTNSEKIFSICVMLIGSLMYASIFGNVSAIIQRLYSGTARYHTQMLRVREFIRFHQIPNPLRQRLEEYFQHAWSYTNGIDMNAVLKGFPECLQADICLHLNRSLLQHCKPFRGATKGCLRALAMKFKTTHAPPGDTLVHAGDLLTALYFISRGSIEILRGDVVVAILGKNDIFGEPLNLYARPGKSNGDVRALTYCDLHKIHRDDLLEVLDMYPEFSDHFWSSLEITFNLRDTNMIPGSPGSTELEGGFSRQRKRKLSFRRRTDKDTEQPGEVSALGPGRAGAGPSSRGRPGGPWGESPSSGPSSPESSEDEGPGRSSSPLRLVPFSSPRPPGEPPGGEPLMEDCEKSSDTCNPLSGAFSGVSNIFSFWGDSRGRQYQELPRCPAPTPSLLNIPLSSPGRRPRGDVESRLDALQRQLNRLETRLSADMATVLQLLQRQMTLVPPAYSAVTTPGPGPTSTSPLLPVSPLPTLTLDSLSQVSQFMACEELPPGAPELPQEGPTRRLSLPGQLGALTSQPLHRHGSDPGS

The experiment has as its target human ether-à-go-go-related gene (hERG) potassium channel (human, UniProt Q12809). Briefly: primary screen, population patch clamp on CHO cells stably expressing hERG; higher = less effect of the substance.
With `Cc1ccc(NC(=O)C2CCN(S(C)(=O)=O)CC2)cc1C`, the “hERG current change (%, negative = inhibition) at 10uM” value is recorded as 3.29%.
The value for `O=C(Nc1ccc2nn(-c3ccccc3)nc2c1)c1ccco1` was 7.51%; that for `COCC(=O)N(C)CC1CCCN(CCc2ccccc2OC)C1` (stereo not shown) was 7.26%; that for `CN(c1ccccc1)S(=O)(=O)c1cc(C(=O)OCC(=O)N2CCN(C(=O)c3ccco3)CC2)ccc1Cl` was -68.3%.
Turning to `O=C(CCN1C(=O)c2ccccc2S1(=O)=O)N1CCN(c2ccccc2F)CC1`, the “hERG current change (%, negative = inhibition) at 10uM” value is -5.02%.
The same measure for `O=C(CSc1n[nH]c(=O)n1-c1ccc2c(c1)OCCO2)Nc1ccccc1`: 13%; for `COc1ccccc1C(=O)NNC(=O)c1ccccc1Br`: 23%; for `O=Cc1cn(CCC(=O)O)nc1-c1cccc(Br)c1`: 24.2%.
The value for `CCOC(=O)C1CCN(c2c(NCCCN3CCCCC3)c(=O)c2=O)CC1` was 6.88%; that for `N#CCCn1cc(C(=O)Nc2ccc([N+](=O)[O-])cc2)c(-c2cccs2)n1` was -59.7%.
For `CN1CCc2c(sc(NC(=O)c3ccco3)c2C(N)=O)C1.Cl`, the “hERG current change (%, negative = inhibition) at 10uM” value is listed as -17%.
The value for `CC(C)Cn1c(N)c(C(=O)COC(=O)c2ccc(F)cc2)c(=O)n(C)c1=O` was 17.1%; that for `O=C(CN(c1cccc([N+](=O)[O-])c1)S(=O)(=O)c1ccccc1)NCc1cccnc1` was -42.2%.
The same measure for `Cl.Cn1c(=N)n(CC(O)c2ccco2)c2ccccc21` (stereo not shown): -9.79%; for `Cc1cccc(CCNCc2cc3cccc(C)c3[nH]c2=O)c1`: -64.1%.
Take `COc1ccc(C(=O)C2CCCN(Cc3cc(Cl)ccc3O)C2)c(OC)c1` (stereo not shown): the “hERG current change (%, negative = inhibition) at 10uM” value was -26.8%.
The value for `O=C(Nc1ccc(S(=O)(=O)N2CCCCC2)cc1)c1ccco1` was -10.7%; that for `C/C(=N\NC(=O)c1nc2ccccn2c1C)c1ccc2c(c1)OCO2` was -18.5%; that for `CCN(CC)CCOC(=O)c1cccc(Cl)c1.Cl` was -32.4%.
The same measure for `OCCCc1cn(-c2ccccc2)c2ccccc12`: 7.41%; for `CCOC(=O)C1CCN(S(=O)(=O)c2ccc3c(c2)CCN3C(=O)C2CCC2)CC1`: 14.1%; for `COc1ccc(CC2(CO)CCN(S(=O)(=O)c3cccc4cccnc34)CC2)cc1`: -5.13%.
With `CCCCC(c1nnnn1C1CCCC1)N1CCN(C2CCCC2)CC1.Cl` (stereo not shown), the “hERG current change (%, negative = inhibition) at 10uM” value is -85.6%.
The same measure for `CC1=C[C@@H](C)[C@@H](c2ccc(C(F)(F)F)cc2)OC1=O`: 7.01%.
On to `CCOC(=O)N1CCN(C(=O)CSCC(=O)Nc2nc(-c3ccc(C)cc3)cs2)CC1`, for which the “hERG current change (%, negative = inhibition) at 10uM” value was -14.1%.
Take `Cc1ccc(-c2nc3ccccc3c(=O)n2CCCn2ccnc2)cc1`: the “hERG current change (%, negative = inhibition) at 10uM” value is -57.7%.
The value for `O=C(c1cc2ccccc2o1)N1CCN(Cc2ccc3c(c2)OCO3)CC1` was -22.1%; that for `O=C(CN1CCC(C(=O)c2ccc3c(c2)OCCO3)CC1)Nc1ccccc1F` was -0.724%; that for `Cc1cccc(-c2ccc3ncnc(NCc4cccnc4)c3c2)c1` was -70.5%.
The value for `O=C(O)C1=CC[C@@H](c2ccc(Cl)cc2)N(S(=O)(=O)c2ccc(Cl)cc2)[C@H]1c1ccc(F)cc1` was 4.97%.
On to `CS(=O)(=O)c1nc(S(=O)(=O)c2ccc(Cl)cc2)c(N2CCC(O)CC2)s1`, for which the “hERG current change (%, negative = inhibition) at 10uM” value was -13.9%.
The same measure for `O=C(COC(=O)Cc1ccsc1)NCc1ccc(Cl)cc1`: 10.6%; for `Cn1cnc2c1c(=O)n(Cc1c(Cl)cccc1Cl)c(=O)n2C`: -3.36%.
The same measure for `Cn1cc(CN2CCC(C(=O)N3CCCCC3)CC2)c(-c2ccccc2F)n1`: 4.1%.
The same measure for `Cc1nc2cc(C(F)(F)F)ccc2n1C1CCN(C(=O)N2CCOCC2)CC1`: -55.7%; for `CN1CCc2[nH]c3ccc(C(=O)NN)cc3c2C1`: 5.22%.
On to `NC(=O)C1CCN(CC(=O)Nc2ccccc2Sc2ccccc2)CC1`, for which the “hERG current change (%, negative = inhibition) at 10uM” value is reported as -35.3%.
The value for `Cl.OC(CN1C2=NCCCN2c2ccccc21)c1ccc(Cl)cc1` (stereo not shown) was -75.9%; that for `CC1CC(C)CN(S(=O)(=O)c2ccc3c(c2)oc(=O)n3CC(=O)NCc2cccnc2)C1` (stereo not shown) was -17.2%.
The value for `CC(C)N(CCn1c(SCC(=O)N2CC(=O)Nc3ccccc32)nc2ccccc2c1=O)C(C)C` was -76.6%; that for `CC(=O)c1ccccc1NC(=O)COC(=O)C1CCCN1S(=O)(=O)c1ccccc1F` (stereo not shown) was -0.476%.
The same measure for `C=C1CC(C)OC(c2ccccc2OCC(O)CN2CCCCC2)C1` (stereo not shown): -72.4%.
On to `CCc1nn(CC(=O)NCCC2=CCCCC2)c(=O)c2cc3cc(F)ccc3n12`, for which the “hERG current change (%, negative = inhibition) at 10uM” value is listed as 15.7%.
Take `COc1ccc(C(CNC(=O)c2ccco2)N2CCCCC2)cc1` (stereo not shown): the “hERG current change (%, negative = inhibition) at 10uM” value was -5.74%.
The same measure for `COc1ccc(Cl)cc1NC(=O)CN1CCC(NC(=O)C2CC2)CC1`: -52%.
The same measure for `Cc1cccc(CC(=O)N2CCN=C2SCc2ccc([N+](=O)[O-])cc2)c1`: -11.8%.
